Screens from PubChem.
Peg3 prom inh = Peg3 promoter-driven luciferase inhibitors, primary screen, cell-based, HeLa, luciferase luminescence; HeLa PEG-Prom luciferase reporter, overnight; inhibition, % at 20 µM; 360,000 compounds, 1.7% hits; AID 588405, 2011;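 active means inhibition of at least 50% at 20 µM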
CF NFkB inh = inhibitors of PAF-induced NF-kB signaling, primary screen, cell-based, GFP fluorescence, uHTS. inhibition, % at 5 µM. 360,000 compounds, 0.86% hits. AID 588850, 2011. KKLEB NF-kB-GFP reporter, GFP fluorescence overnight;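 active means at least 50% inhibition at 5 µM, scaled per plate between neutral and stimulator controls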;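 further: PAF is a Pseudomonas aeruginosa culture filtrate used as stimulus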
KKLEB tox = cytotoxicity in KKLEB CF airway cells, primary screen, cytotoxicity control for CF NF-kB inhibitor project, cell-based, uHTS, fluorescence assay plates. activity change (cytotoxicity), % at 5 µM. AID 602141, 2011. KKLEB CF airway cells viability, ATPlite luminescence, overnight; hits give low values; cells stimulated with P. aeruginosa culture filtrate. 360,000 compounds, 0.36% hits;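 active means corrected activity change at or below -50% at 5 µM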
TROY NFkB inh = inhibitors of TROY-driven NF-kB signaling, primary screen, Q293 LMP1-TROYcd cells, NF-kB luciferase, uHTS; Q293 LMP1-TROYcd NF-kB luciferase reporter, 4 h; inhibition, % at 10 µM; 360,000 compounds, 0.98% hits; AID 1347056, 2019;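 active means compounds whose plate-normalised and pattern-corrected inhibition of the luciferase reporter signal at the single screening dose is 50% or more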
TWEAK-Fn14 inh = inhibitors of TWEAK-Fn14 signaling, primary screen, luciferase reporter cells, uHTS. TWEAK-stimulated Fn14 reporter cells, luciferase luminescence, 8 h. inhibition, % at 10 µM. 360,000 compounds, 2% hits; in the data active means inhibition above about 50%
HIF-2a block = HIF-2a reporter inhibitors, primary screen, luminescence, 786-0 RCC cells; 360,000 compounds, 0.72% hits; inhibition, % at 18.8 µM; AID 624352, 2012; 786-0 RCC cells HIF-2a reporter, luciferase luminescence, overnight;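 active means inhibition of the luminescence signal of 40% or more relative to plate controls, in a single-dose primary screen at 18.75 µM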
Numbers stand for hits; . = inactive. The list is not random: actives were taken first. Their share in the collection is about 3.9%.

SMILES	Peg3 prom inh	CF NFkB inh	KKLEB tox	TROY NFkB inh	TWEAK-Fn14 inh	HIF-2a block
CCOC(=O)c1c(N)sc(C(=O)Nc2ccc3c(c2)OCO3)c1C	.	.	.	.	79	.
CC(=O)N(Cc1ccc(F)cc1)C1=C(NCc2ccccc2)C(=O)c2ccccc2C1=O	110	92	-53	.	51	68
O=C1OC(c2ccc3ccccc3c2O)(c2ccc3ccccc3c2O)c2ccccc21	.	.	.	66	95	.
COc1ccc(C(=O)/C=C2\Sc3ccccc3N2C)cc1	.	.	.	.	.	.
Cc1c(CCOC(=O)CC23CC4CC(CC(C)(C4)C2)C3)sc[n+]1CC(=O)c1ccccc1	84	.	.	.	.	.
Cn1cc(C(=O)N/N=C/c2ccc(Br)c([N+](=O)[O-])c2)c2ccccc21	52	.	.	.	.	.
CC(C)C[C@H]1CNC(=S)N1C[C@H]1CCCN1C[C@H](Cc1ccc(O)cc1)N1C[C@H](Cc2ccccc2)N(CC2CCCCC2)C1=S	.	.	.	.	.	.
CC(=O)Nc1ccccc1-c1nn[nH]n1	.	.	.	.	.	.
CC1CCCN(CCCNC(=O)c2ccc3c(c2)N(Cc2cccc(Cl)c2)C(=O)c2ccccc2S3=O)C1 (configuration not stated)	57	.	.	.	.	.
COc1cc(N/N=C/c2ccccc2O)ncn1	.	.	.	.	.	.
Cc1cc(C)c2c(N)c(C(=O)Nc3nccs3)sc2n1	.	.	.	.	66	.
Cc1c(NC(=O)/C(=C\c2ccccc2)NC(=O)c2ccccc2)c(=O)n(-c2ccccc2)n1C	.	.	.	.	93.6	.
CCOc1ccc(N(CC(=O)OC)S(=O)(=O)c2ccc3c(c2)n(C)c(=O)c(=O)n3C)cc1	.	.	.	.	79.9	.
CC(=O)[C@H]1CC[C@H]2[C@@H]3CCC4=CC(=O)CC[C@]4(C)[C@H]3[C@H](O)C[C@]12C	.	.	.	.	.	.
Cc1ccc(S(=O)(=O)CCC(=O)OCC(=O)NC(=O)c2ccccc2)cc1	.	.	.	.	.	.
O=C(CN1CCN(Cc2ccccc2)CC1)N=Nc1c(O)[nH]c2ccccc12	52	.	.	.	.	.
COc1ccccc1-c1noc(CCCC(=O)NC2CCCC2)n1	.	.	.	.	.	.
CC(C)(C)OC(=O)N1CCCC1C(=O)N1CCc2ccccc21 (configuration not stated)	.	.	.	.	.	.
Cc1cc2c(=O)n(Cc3ccco3)c(SCC(=O)c3ccc(Cl)s3)nc2s1	.	.	.	.	54.4	.
CN(C)c1ccc(/C=N/N=C/c2ccccc2O)cc1	.	.	.	.	59	.
Cc1ccc(C(=O)NC(=S)Nc2cccnc2Cl)cc1	.	.	.	.	73.0	.
CC(=O)c1cccc(NC(=O)/C=C/c2ccc([N+](=O)[O-])s2)c1	99	.	.	.	84	.
COC1=C(Nc2ccc(C)cc2)C(=O)c2ccccc2C1=O	.	.	.	.	.	.
C[C@@H]1CN([C@H](C)CO)C(=O)c2cc(NC(=O)Nc3ccc(C(F)(F)F)cc3)ccc2O[C@H]1CN(C)Cc1ccc(Cl)c(Cl)c1	.	.	.	.	53	.
CCN(CC)c1ccc(/C=C(\C#N)c2ccccn2)cc1	.	.	-50.3	70.9	76.9	.
SMILES	Peg3 prom inh	CF NFkB inh	KKLEB tox	TROY NFkB inh	TWEAK-Fn14 inh	HIF-2a block
N#C/C(=C\c1cn[nH]c1-c1ccccc1Br)C(=O)O	.	.	.	.	.	.
O=c1cc(-c2ccccc2)nc(N2CCN(Cc3ccccc3)CC2)[nH]1	.	.	.	.	.	.
O=C(N/N=C/c1ccc(Cl)cc1)c1n[nH]c2c1CCCC2	.	.	.	.	.	.
COc1ccccc1-n1c(=O)c(C#N)c(-c2ccc([N+](=O)[O-])cc2)c2cc(C(=O)c3cc(F)ccc3O)cnc21	.	.	.	.	.	.
CSc1cc(-c2ccccc2)n(Cc2c(Cl)cccc2Cl)c(=O)c1C#N	.	.	.	.	.	.
O=C(c1nn2c(C(F)(F)F)cc(-c3ccco3)nc2c1Br)N1CCCc2ccccc21	60.4	.	.	.	.	.
CC(CC(=O)N1CCc2ccccc21)c1ccccc1 (configuration not stated)	.	.	.	.	.	.
CN(C)S(=O)(=O)c1cc(NC(=O)CSc2nn(-c3ccc(Cl)cc3)c(=S)s2)ccc1Cl	.	.	.	.	82.5	.
CCOC(=O)c1c(C)oc2c1c(C=NCC1CCCO1)c(O)c1ccccc12 (configuration not stated)	.	.	.	69	.	.
CCCC(=O)NC(c1ccco1)c1cc(Cl)c2cccnc2c1O (configuration not stated)	68.7	.	.	.	.	.
Cc1ccc(C23CC4CC(CC(CN)(C4)C2)C3)cc1	103	.	.	.	.	.
COc1cc(/C=C2\SC(=S)N(CCC(=O)NC3CCCC3)C2=O)cc(OC)c1OC	.	.	.	.	.	.
C=CCNC(=O)COc1ccc(S(=O)(=O)Nc2ccc(OCC)cc2)cc1	.	.	.	.	.	.
COc1ccccc1Nc1ccc2c(O)cc(S(=O)(=O)O)cc2c1	.	.	.	.	79	.
O=C(Nc1ccc2c(c1)OCCO2)C(c1cc2ccccc2o1)N1CCN(C/C=C/c2ccccc2)CC1 (configuration not stated)	.	.	.	83	86	.
CC(C)c1nc2sc3c(SCCN(C)C)ncnc3c2c2c1CCC2	.	.	.	.	.	.
Cc1nnc(C)n1/N=C/c1cc2ccccc2nc1Cl	78.3	.	.	.	.	.
O=C(NNC(=O)C1CCN(S(=O)(=O)c2ccc(Cl)cc2)CC1)c1ccccc1	.	.	.	.	.	.
Cc1cc(C(=O)N/N=C/c2ccc3c(c2)OCO3)c(C)o1	.	.	.	.	.	.
O=C(CCSCc1ccccc1Cl)N1CCN(c2ccccn2)CC1	.	.	.	.	.	.
CC(=O)NC(c1ccc(C)cc1)c1cc([N+](=O)[O-])c2cccnc2c1O (configuration not stated)	53.5	.	.	.	.	.
COc1cc(/C=N/NC(=O)c2sc(N)c(C#N)c2C)ccc1O	.	.	.	.	51.9	.
COc1cc(/C=C2\SC(=O)NC2=O)ccc1Oc1ccc([N+](=O)[O-])cc1[N+](=O)[O-]	.	.	.	.	62.8	.
Cc1cc(C)cc(-n2c(N)c(C(=O)Nc3c(C)n(C)n(-c4ccccc4)c3=O)c3nc4ccccc4nc32)c1	91	.	.	.	.	.
COc1ccc(N(C)S(=O)(=O)c2cccc(C(=O)NC3CCCC3)c2)cc1	.	.	.	.	.	.
